Test results from PubChem BioAssay AID1159580 (chemical genetic matrix, 2015).
Screen size: about 5,500 compounds; about 2,000 (36%) were called active. Inconclusive results (about 18%) are left out. Cut-off read from the data, not from the text of the source: active = normalized growth mostly below about 0.91 (no sharp cut-off); inconclusive = no clear call, values can overlap the other calls; inactive = mostly above about 0.92. This is one part of the list.

Assay: chemical genetic growth profiling, strain panel (AID 1159580);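 note: tested at 20 µM; growth read once vehicle control cultures reached saturation at 30 °C; 1 = growth at the plate median or of vehicle wells; lower values mean less growth of the strain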
Settings: growth OD

Measured: normalized growth

COc1cc(O)c2c(c1)C(=O)c1cc(C)cc(O)c1C2=O
inactive: S. cerevisiae deletion strains, locus YJR075W, strain HOC1, hits give low values 1 | S. cerevisiae deletion strains, locus YKL009W, strain mrt4, hits give low values 0.921 | S. cerevisiae deletion strains, locus YKL068W, hits give low values 1.01 | S. cerevisiae deletion strains, locus YKL085W, strain MDH1 (second series), hits give low values 0.98 | S. cerevisiae deletion strains, locus YKL085W, strain MDH1, hits give low values 0.98 | S. cerevisiae deletion strains, locus YKL160W, strain elf1, hits give low values 0.997 | S. cerevisiae deletion strains, locus YKL190W, strain CNB1, hits give low values 1.02 | S. cerevisiae deletion strains, locus YKR001C, strain vps1, hits give low values 1.02 | S. cerevisiae deletion strains, locus YKR026C, strain gcn3, hits give low values 0.997 | S. cerevisiae deletion strains, locus YKR091W, strain srl3, hits give low values 0.981 | S. cerevisiae deletion strains, locus YLL001W, strain dnm1, hits give low values 0.994 | S. cerevisiae deletion strains, locus YLL026W, hits give low values 0.995 | S. cerevisiae deletion strains, locus YLL041C, strain sdh2, hits give low values 0.988 | S. cerevisiae deletion strains, locus YLR027C, strain aat2, hits give low values 0.986 | S. cerevisiae deletion strains, locus YLR039C, strain RIC1, hits give low values 0.846 | S. cerevisiae deletion strains, locus YLR058C, strain SHM2, hits give low values 1 | S. cerevisiae deletion strains, locus YLR102C, strain apc9, hits give low values 0.997 | S. cerevisiae deletion strains, locus YLR113W, strain HOG1, hits give low values 0.979 | S. cerevisiae deletion strains, locus YLR221C, strain rsa3, hits give low values 0.995 | S. cerevisiae deletion strains, locus YLR258W, strain gsy2, hits give low values 0.978 | S. cerevisiae deletion strains, locus YLR262C, strain YPT6, hits give low values 0.884 | S. cerevisiae deletion strains, locus YLR268W, strain sec22, hits give low values 0.924 | S. cerevisiae deletion strains, locus YLR320W, strain mms22, hits give low values 0.962 | S. cerevisiae deletion strains, locus YLR330W, strain CHS5, hits give low values 1.01 | S. cerevisiae deletion strains, locus YLR342W, strain FKS1 (second series), hits give low values 1.02 | S. cerevisiae deletion strains, locus YLR342W, strain FKS1, hits give low values 0.994 | S. cerevisiae deletion strains, locus YLR357W, strain rsc2, hits give low values 0.945 | S. cerevisiae deletion strains, locus YLR370C, strain arc18, hits give low values 0.986 | S. cerevisiae deletion strains, locus YLR371W, strain rom2, hits give low values 1 | S. cerevisiae deletion strains, locus YLR384C, strain iki3, hits give low values 0.977 | S. cerevisiae deletion strains, locus YLR418C, strain cdc73, hits give low values 1 | S. cerevisiae deletion strains, locus YML016C, strain PPZ1, hits give low values 1.01 | S. cerevisiae deletion strains, locus YML120C, strain ndi1, hits give low values 1 | S. cerevisiae deletion strains, locus YML124C, strain tub3, hits give low values 1 | S. cerevisiae deletion strains, locus YMR058W, strain fet3, hits give low values 1.01 | S. cerevisiae deletion strains, locus YMR078C, strain ctf18, hits give low values 0.982 | S. cerevisiae deletion strains, locus YMR125W, strain sto1, hits give low values 0.995 | S. cerevisiae deletion strains, locus YMR129W, hits give low values 0.992 | S. cerevisiae deletion strains, locus YMR205C, strain PFK2, hits give low values 0.97 | S. cerevisiae deletion strains, locus YMR223W, strain ubp8, hits give low values 0.974 | S. cerevisiae deletion strains, locus YMR231W, strain pep5, hits give low values 0.979 | S. cerevisiae deletion strains, locus YMR263W, strain SAP30, hits give low values 1.01 | S. cerevisiae deletion strains, locus YMR307W, strain GAS1, hits give low values 0.931 | S. cerevisiae deletion strains, locus YNL067W, strain RPL9B, hits give low values 0.989 | S. cerevisiae deletion strains, locus YNL071W, strain lat1, hits give low values 0.998 | S. cerevisiae deletion strains, locus YNL128W, strain TEP1, hits give low values 1.02 | S. cerevisiae deletion strains, locus YNL153C, strain GIM3, hits give low values 1 | S. cerevisiae deletion strains, locus YNL183C, strain NPR1, hits give low values 0.99 | S. cerevisiae deletion strains, locus YNL209W, strain ssb2, hits give low values 0.985 | S. cerevisiae deletion strains, locus YNL233W, strain BNI4, hits give low values 0.986 | S. cerevisiae deletion strains, locus YNL248C, strain rpa49, hits give low values 0.987 | S. cerevisiae deletion strains, locus YNL271C, strain bni1, hits give low values 0.996 | S. cerevisiae deletion strains, locus YNL298W, strain CLA4, hits give low values 0.91 | S. cerevisiae deletion strains, locus YNL322C, strain KRE1 (second series), hits give low values 0.974 | S. cerevisiae deletion strains, locus YNL322C, strain KRE1, hits give low values 1.01 | S. cerevisiae deletion strains, locus YNR049C, strain mso1, hits give low values 0.987 | S. cerevisiae deletion strains, locus YNR052C, strain pop2, hits give low values 0.992 | S. cerevisiae deletion strains, locus YOL006C, strain TOP1, hits give low values 0.775 | S. cerevisiae deletion strains, locus YOL012C, strain htz1 1.44 | S. cerevisiae deletion strains, locus YOL147C, strain pex11, hits give low values 1.02 | S. cerevisiae deletion strains, locus YOR001W, strain rrp6, hits give low values 1.01 | S. cerevisiae deletion strains, locus YOR061W, strain CKA2, hits give low values 1 | S. cerevisiae deletion strains, locus YOR070C, strain gyp1, hits give low values 0.979 | S. cerevisiae deletion strains, locus YOR080W, strain dia2, hits give low values 0.978 | S. cerevisiae deletion strains, locus YOR083W, strain WHI5, hits give low values 0.984 | S. cerevisiae deletion strains, locus YOR106W, strain vam3, hits give low values 0.991 | S. cerevisiae deletion strains, locus YOR136W, strain idh2, hits give low values 0.997 | S. cerevisiae deletion strains, locus YOR144C, strain elg1, hits give low values 1 | S. cerevisiae deletion strains, locus YOR184W, strain ser1, hits give low values 0.971 | S. cerevisiae deletion strains, locus YOR231W, strain MKK1, hits give low values 1.02 | S. cerevisiae deletion strains, locus YOR265W, strain rbl2, hits give low values 0.983 | S. cerevisiae deletion strains, locus YOR270C, strain vph1, hits give low values 0.978 | S. cerevisiae deletion strains, locus YOR290C, strain snf2, hits give low values 0.93 | S. cerevisiae deletion strains, locus YOR316C, strain cot1, hits give low values 1 | S. cerevisiae deletion strains, locus YPL051W, strain arl3, hits give low values 0.939 | S. cerevisiae deletion strains, locus YPL055C, strain LGE1, hits give low values 0.999 | S. cerevisiae deletion strains, locus YPL078C, strain atp4, hits give low values 1 | S. cerevisiae deletion strains, locus YPL106C, strain sse1, hits give low values 0.973 | S. cerevisiae deletion strains, locus YPL240C, strain hsp82, hits give low values 0.98 | S. cerevisiae deletion strains, locus YPL256C, strain CLN2, hits give low values 1.03 | S. cerevisiae deletion strains, locus YPR119W, strain clb2, hits give low values 0.984 | S. cerevisiae deletion strains, locus YPR141C, strain kar3, hits give low values 1.01 | S. cerevisiae deletion strains, locus YPR163C, strain tif3, hits give low values 0.949 | S. cerevisiae deletion strains, locus YPR167C, strain met16, hits give low values 0.999 | S. cerevisiae deletion strains, strain wtn01, hits give low values 0.995 | S. cerevisiae strains, strain wild type, hits give low values 1.01
active: S. cerevisiae deletion strains, locus YLR262C, strain YPT6 (second series), hits give low values 0.845 | S. cerevisiae deletion strains, locus YML032C, strain rad52, hits give low values 0.812 | S. cerevisiae deletion strains, locus YNL250W, strain rad50, hits give low values 0.834 | S. cerevisiae deletion strains, locus YNL307C, strain MCK1, hits give low values 0.862 | S. cerevisiae deletion strains, locus YOR069W, strain VPS5, hits give low values 1.12 [resistant]
